Test results as given in PubChem BioAssay AID1851 (National Center for Advancing Translational Sciences (NCATS), 2009).
Where “and” joins values, the source holds several entries; their conditions need not be identical. Equal entries are not always repeated. Screen size: about 16,000 compounds; about 5,700 (36%) were called active. Not shown: some 24% with an inconclusive outcome. The list shows a part of the results. Values without a mark were called inactive. The call rests on the fitted dose curve; in most records, active means well fitted curve in the direction sought with a large enough effect; inconclusive means small, poorly fitted or top-dose-only effect, or effect the other way; inactive means no such curve, though single readings can be large or run the other way.

Target: Cytochrome P450 1A2 (Homo sapiens) (UniProt P05177)
Sequence (P05177 whole entry, looked up): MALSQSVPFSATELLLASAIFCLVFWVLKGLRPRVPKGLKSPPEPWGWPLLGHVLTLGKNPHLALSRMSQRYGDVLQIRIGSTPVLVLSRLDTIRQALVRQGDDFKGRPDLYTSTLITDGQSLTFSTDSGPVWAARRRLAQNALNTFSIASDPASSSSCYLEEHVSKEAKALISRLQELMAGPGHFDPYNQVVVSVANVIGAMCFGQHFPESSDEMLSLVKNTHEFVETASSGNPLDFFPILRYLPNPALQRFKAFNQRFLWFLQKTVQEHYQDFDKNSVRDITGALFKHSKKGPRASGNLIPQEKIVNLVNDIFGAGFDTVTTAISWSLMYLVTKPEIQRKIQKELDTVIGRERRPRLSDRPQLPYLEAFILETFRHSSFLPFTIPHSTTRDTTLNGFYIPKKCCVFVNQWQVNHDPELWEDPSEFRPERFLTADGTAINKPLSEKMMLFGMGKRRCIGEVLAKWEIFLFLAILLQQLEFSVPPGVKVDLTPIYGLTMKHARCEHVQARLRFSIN
Assay: Cytochrome panel assay with activity outcomes
Details: recombinant CYP, pro-luciferin dealkylation, luminescence, p450-cyp1a2; series mostly up to 57.1 µM; activity, negative = inhibition: at the top concentration
On the % scale 0 is the no-effect control and ±100 the full control effect.

SMILES | activity, negative = inhibition | AC50
C/C(CCN1CCc2nc(-c3ccccc3)c(-c3ccccc3)cc2C1)=N\O[C@@H](C)c1cc(-c2c(C)cc(C)cc2C)no1 | 9.44% [at 11.4 µM] | 
Cc1cccc(CNc2nc(-c3ccoc3)nc3ccccc23)c1 |  | 1.26 µM (active)
CCCNC(=O)OC[C@@H]1O[C@H](CCON=C(C)C)C=C[C@@H]1Oc1ccc(OC)cc1 | -2.59% [at 11.4 µM] | 
Cc1cc(=O)[nH]c(SCC(=O)Nc2nc3c(s2)CCCC3)n1 |  | 12.6 µM (active)
N#C/C(=C\c1c[nH]c2ccccc12)C(=O)c1ccc(O)c(O)c1 |  | 1.26 µM (active)
Cc1cc(C(=O)CC#N)c(C)n1CC(F)(F)F |  | 15.8 µM (active)
CCOCCCN1C(=O)CN(C2CCCCC2)C(=O)C1c1ccc(OCC)c(OC)c1 (stereo not given) | 1.09% | 
COc1cccc(OC)c1C(=O)NC(=S)N1CCN(c2ccc(C(F)(F)F)cc2[N+](=O)[O-])CC1 | -23.3% | 
COCCNc1ncnc2ccc(-c3ccc(C(=O)N(C)C)cc3)cc12 | -19.4% | 
CCOC(=O)CCN1C(=O)[C@H]2[C@H]3[C@H](O)[C@H](O)C/C(=N/OC/C=C(\C)CCC=C(C)C)[C@@H]3CC[C@@H]2C1=O | -2.33% [at 11.4 µM] | 
O=c1c2c(-c3cccs3)csc2[nH]c(=S)n1-c1ccccc1 |  | 12.6 µM (active)
Cc1cc(C(C)(C)C)cc(C)c1CC1=NCCN1 | 9.92% | 
O=C(O)/C=C/C(=O)Nc1ccc(F)cc1F | 20.4% | 
CCOC(=O)c1cc(CC)sc1NC(=O)c1cc(OCC)c(OCC)c(OCC)c1 |  | inactive
CCCc1nnc(NC(=O)Cn2cnc3ccccc3c2=O)s1 | -10.1% | 
CCOC(=O)C1=C(c2ccccc2)N=c2s/c(=C\c3ccc(O)cc3)c(=O)n2C1c1cccs1 (stereo not given) | -9.66% | 
CCOc1ccc(OCC)c(-c2c(=O)n(OCc3ccccc3C(=O)OC)c3ccccc3[n+]2[O-])c1 | -26% | 
N/C(=N\OC(=O)Cc1ccc(-c2ccccc2)cc1)c1cccc([N+](=O)[O-])c1 |  | 14.1 µM (active)
O=C(O)[C@H]1CC=CC[C@@H]1C(=O)Nc1cccc(O)c1 | -18.8% [at 11.4 µM] | 
Nc1cc2c(nc3c4ccccc4c(N)cc3[n+]2-c2cccc3ccccc23)c2ccccc12 (tested in a mixture with another compound) |  | 1.26 µM (active)
COc1ccc(NC(=O)N2CCCC3(CCN(C(=O)c4cc(C(F)(F)F)cc(C(F)(F)F)c4)CC3)C2)cc1 | -13.1% | 
C=CCOC(=O)C1=C(C)NC(SCC(=O)OCC)=C(C#N)C1c1ccc(C)cc1 (stereo not given) |  | 12.6 µM (active)

SMILES | activity, negative = inhibition | AC50
Cn1sc(NC(=O)c2ccccc2)nc1=O |  | inactive
CCCCOc1ccc(C(=O)CCN2CCCCC2)cc1 |  | 3.16 µM (active)
O=C(OCn1ncc(Cl)c(Cl)c1=O)c1cccc(C(F)(F)F)c1 |  | 2 µM (active)
C[n+]1ccc(/C=C/c2ccc(Br)cc2)cc1 | -10.8% | 
Fc1ccccc1OCCCCSc1ncccn1 |  | 14.1 µM (active)
C#CCN(C)CCCOc1ccc(Cl)cc1Cl |  | 631 nM (active) and 158 nM (active)
CCOC(=O)CN(C(=O)CCC(=O)Nc1cc(C)on1)C(C(=O)NC1CCCC1)c1cccnc1 (stereo not given) | -2.53% | 
CC(C)c1ccc(Cn2ccc3c4c(N)nc(NC5CC5)nc4ccc32)cc1 |  | 1.58 µM (active)
CS(=O)(=O)N1CCC[C@@]2(CCN(C(=O)Nc3cccc(C#N)c3)C2)C1 | -14.8% | 
COC(=O)c1ccc(Oc2nc(N(C)C)nc(N3CCOCC3)n2)cc1 |  | 3.55 µM (active)
Cc1ccc(-n2c(SCC(=O)NCc3ccco3)nc3sc4c(c3c2=O)CC(C)(C)SC4)cc1 | -16.6% | 
CN(c1ccccc1)c1ccc(/C=c2\s/c(=C(/C#N)C(=O)C(C)(C)C)n(Cc3ccco3)c2=O)cc1 |  | inactive
CCSc1nnc(NC(=O)C(C(F)(F)F)C(F)(F)F)s1 |  | 15.8 µM (active)
CC[N+](C)(CC)CCC[n+]1c(-c2ccccc2)c2cc(N)ccc2c2ccc(N)cc21 |  | 12.6 µM (active)
COc1ccc(S(=O)(=O)NCCC(=O)NCc2ccc(F)cc2)cc1 | -6.97% | 
Cc1cccc(C(=O)NNC(=O)C(=O)NC(C)(C)C)c1 | -1.15% | 
S=C1N[C@H](c2ccccc2)N[C@H](c2ccccc2)S1 |  | 3.16 µM (active)
O=C(c1cnccn1)N1CCC2(CCCN(c3cccc(-c4ccccc4)c3)C2)CC1 |  | 20 µM (active)
O=C(c1cc2sccc2n1Cc1ccccc1)N1CCN(c2nc3ccccc3s2)CC1 | -23.8% | 
NC(=O)C1CCN(C(=O)CN2C(=O)c3ccccc3S2(=O)=O)CC1 | 1.85% | 
COCC(=O)N1CCC2(CC1)CN(C(=O)Nc1ccccc1)C2 |  | 12.6 µM (active)
O=C(CSCc1c(F)cccc1Cl)NCC1CCCO1 (stereo not given) |  | 15.8 µM (active)

SMILES | activity, negative = inhibition | AC50
CC(=O)Nc1ccc(S(=O)(=O)N2CCC(N(C)CCC(C)C)CC2)cc1 | -6.77% | 
COc1ccc(CCCC(=O)NC2CCCCC2)cc1 |  | 25.1 µM (active)
CCCCOC(=O)NS(=O)(=O)c1sc(CC(C)C)cc1-c1ccc(Cn2c(CC)nc3c(C)cc(C)nc32)cc1 |  | 31.6 µM (active)
Cc1ccc(C(=O)N/N=C\c2cccn2C)cn1 |  | 12.6 µM (active)
CCN1CCN(c2nc(-c3ccccn3)nc3ccccc23)CC1 |  | 11.2 µM (active)
COc1ccc(C(=O)c2ccccc2)cc1Br |  | 10 µM (active)
CCCC(=O)Nc1nc(C(=O)OCC)cs1 |  | 15.8 µM (active)
COc1ccc2nccc(C(=O)O)c2c1 | -5.66% [at 25.6 µM] | 
O=C(Nc1ccc(Cl)cc1)OCCn1nnnc1C(c1ccccc1Cl)N1CCOCC1 (stereo not given) |  | 15.8 µM (active)
COc1ccc(C(C(=O)Nc2ccc(F)cc2)N(C(=O)Cn2nnc3ccccc32)C2CC2)cc1 (stereo not given) | -13.1% | 
Cc1ccc(OC(=O)c2ccc(N3CCOCC3)c([N+](=O)[O-])c2)cc1 | -58.9% | 
Cn1cccc1C(=O)N1CCC2(CC1)CN(Cc1ccc(C#N)cc1)C2 | 3.59% | 
CC1CCN(CC(=O)Nc2cccc([N+](=O)[O-])c2)CC1 | -27.6% | 
Cc1cc(NCc2ccccn2)ccc1Br |  | 4.47 µM (active)
Cc1cc(NC(=O)Nc2ccc(N(C)C)cc2)c2cc(F)cc(F)c2n1 |  | 0.126 µM (active)
CC(C)CC(=O)N1CCC(O)(CS(=O)(=O)Cc2ccc(Cl)cc2)CC1 | 11% | 
Cc1c(NC(=S)N/N=C/c2ccc(O)cc2)c(=O)n(-c2ccccc2)n1C | -14.6% | 
O=C1CCC[C@@H](C(C(=O)OCc2ccccc2)C(=O)OCc2ccccc2)C1 | -9.68% [at 11.4 µM] | 
O=C(O)[C@@H](c1ccccc1)[C@@H](C(=O)O)c1ccccc1 | -12% [at 2.29 µM] | 
Cc1ccc(C)c(Nc2nc3nonc3nc2N2CCOCC2)c1 |  | 5.01 µM (active)
O=C(O)CC(c1ccccc1)n1cnnn1 (stereo not given) | 6.77% | 
